Among the data in PubChem BioAssay (EPA / NIEHS) are outcome and AC50 values, retold here.

Several values for one entry are separate records, joined by “and”; a condition that tells them apart may be missing. Equal values may be shown once. Results filed as inconclusive are left out. The source holds several records for some structures; these can differ, active in one and inactive in another. Activity calls are given as the source filed them. The calls were made as follows: active = hit-call score of the fitted dose curve at least 0.9, where 1 is the maximum; inconclusive = response in the unintended direction; inactive = score below 0.9.

Sequence of Glucocorticoid receptor (Homo sapiens) (P04150 whole entry, looked up): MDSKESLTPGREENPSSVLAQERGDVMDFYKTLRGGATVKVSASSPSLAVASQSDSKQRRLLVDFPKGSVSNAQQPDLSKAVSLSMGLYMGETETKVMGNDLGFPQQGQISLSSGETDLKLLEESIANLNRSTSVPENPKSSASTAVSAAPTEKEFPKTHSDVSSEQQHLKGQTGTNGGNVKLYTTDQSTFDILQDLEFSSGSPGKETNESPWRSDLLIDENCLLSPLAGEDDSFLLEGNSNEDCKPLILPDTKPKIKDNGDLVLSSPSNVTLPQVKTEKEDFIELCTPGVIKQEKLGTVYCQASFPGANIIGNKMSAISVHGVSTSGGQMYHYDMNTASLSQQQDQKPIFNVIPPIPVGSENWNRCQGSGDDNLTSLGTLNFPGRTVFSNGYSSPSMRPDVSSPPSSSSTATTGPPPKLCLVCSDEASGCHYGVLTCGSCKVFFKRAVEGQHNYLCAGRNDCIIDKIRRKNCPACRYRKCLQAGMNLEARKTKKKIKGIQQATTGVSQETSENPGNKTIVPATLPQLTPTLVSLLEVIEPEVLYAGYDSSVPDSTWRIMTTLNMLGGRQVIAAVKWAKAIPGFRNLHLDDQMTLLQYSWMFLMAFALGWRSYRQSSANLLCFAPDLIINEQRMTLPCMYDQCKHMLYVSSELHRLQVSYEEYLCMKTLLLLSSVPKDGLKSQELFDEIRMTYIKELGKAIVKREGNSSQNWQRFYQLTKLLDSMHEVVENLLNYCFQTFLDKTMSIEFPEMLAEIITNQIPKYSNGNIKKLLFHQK

This experiment addresses Glucocorticoid receptor (Homo sapiens) (UniProt P04150). Nature of the experiment: NVS_NR_hGR: NovaScreen (NVS) Nuclear Receptor Binding Assay for human Glucocorticoid Receptor (GR) (AID 2283363). On the procedure:
NVS_NR_hGR is a biochemical, single-readout assay that uses extracted gene-proteins in a cell-free assay. Measurements were taken 16 hours after chemical dosing in a 96-well plate.NVS_NR_hGR is one of one assay component(s) measured or calculated from the NVS_NR_hGR assay. It is designed to make measurements of radioligand binding, a form of binding reporter, as detected with scintillation counting signals by Filter-based radiodetection technology.Data from the assay component NVS_NR_hGR was analyzed into 1 assay endpoint. This assay endpoint, NVS_NR_hGR, was analyzed in the positive analysis fitting direction relative to DMSO as the negative control and baseline of activity. Using a type of binding reporter, loss-of-signal activity can be used to understand changes in the binding as they relate to the gene NR3C1. Furthermore, this assay endpoint can be referred to as a primary readout, because the performed assay has only produced 1 assay endpoint. To generalize the intended target to other relatable targets, this assay endpoint is annotated to the nuclear receptor intended target family, where the subfamily is steroidal.
Binding assays used specific radioligands (tritiated, iodinated) with non-radioactive competitive displacement ligands in agonist or antagonist protocols (as indicated) and various reference compounds and inhibitors to titrate specific binding to receptors and transporters. Most enzyme assays (CYPs, kinases, phosphatases, proteases, HDACs) used recombinant protein and specific substrates (fluorescence mostly, some colorimetric and radioactive) and inhibitors, followed by a biochemical separation of substrate and product. All assays for the biochemical HTS were initially run in duplicate at a single concentration (10 uM for CYP450 assays and 25 uM for all others). […] Each assay was run with positive and negative controls, and concurrent controls on every plate. The follow-up (secondary) screen tested active chemical-pairs in concentration series, as well as a few additional assays not tested in the primary screen, some selected negative inactives, and several cases re-run in the concentration series for confirmatory purposes.
With `CCCCCCCCOC(=O)c1ccc(O)cc1`, the call was inactive.

Usually AC50 stands for the concentration giving half of the maximal activity seen. For the molecule `CC/C(=C(\c1ccccc1)c1ccc(OCCN(C)C)cc1)c1ccccc1`, the call was inactive; the AC50 is 3.08 µM (active) and 6.38 µM (active). On to `CCCCCCCCCCOC(=O)c1ccccc1C(=O)OCCCCCCCC`, for which the result was inactive.

As for `O=C1OC2(c3ccc(O)cc3Oc3cc(O)ccc32)c2ccccc21`, the AC50 is 25 µM (active). In the case of `C[C@]12CC[C@@H]3c4ccc(O)cc4CC[C@H]3[C@@H]1CC[C@@H]2O`, the molecule was classed as inactive; the AC50 was 384 nM (active) and 359 nM (active). For `C=CC(=O)OCC(CO)(COC(=O)C=C)COC(=O)C=C`, the AC50 was 4.96 µM (active). As to `CN1CCc2cccc3c2[C@H]1Cc1ccc(O)c(O)c1-3`, the molecule was called inactive. Take `c1ccc2c(c1)-c1ccc3ccc4cccc5cc-2c1c3c45`: the molecule was classed as inactive. With `CC1(C)CC(=O)CC(C)(C)N1`, the molecule was called inactive. As to `O=C(c1ccc(OCCN2CCCCC2)cc1)c1c(-c2ccc(O)cc2)sc2cc(O)ccc12`, the AC50 is 6.7 µM (active) [middle of 4 runs]. With `CCCCCC(=O)O[C@]1(C(C)=O)CC[C@H]2[C@@H]3CCC4=CC(=O)CC[C@]4(C)[C@H]3CC[C@@]21C`, the concentration at half-maximal activity (AC50) was 0.0187 µM (active).

Turning to `O=S1(=O)CC(Cl)(Cl)C(Cl)(Cl)C1`, the AC50 is 25 µM (active).

In the case of `C#C[C@]1(O)CC[C@H]2[C@@H]3CCc4cc(O)ccc4[C@H]3CC[C@@]21C`, the AC50 is 304 nM (active) and 305 nM (active) and 1.43 µM (active).
